Assay results reported in PubChem BioAssay (NCI).
The panel holds about 79,000 compounds, 15% with a hit somewhere; the sample as a whole holds those more often. The source made the active and inactive calls. No stated cut-off is given here; in the data, active means growth inhibition above about 70%; inactive means the rest.

What was measured:
[1] = NCI Yeast Anticancer Drug Screen. Data for the rad50 strain (AID 155);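 further: 0% = growth of vehicle-only cultures of the same strain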; settings: S. cerevisiae rad50 strain growth inhibition; at 50.0 µM; stronger effect = higher value
Outline: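 Compounds were tested on a yeast strain with an engineered DNA damage repair alteration; the reported value is growth inhibition normalised to vehicle treatment.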

[2] = NCI Yeast Anticancer Drug Screen. Data for the mec2-1 strain (AID 157); settings: S. cerevisiae mec2-1 strain, at 50.0 µM, stronger effect = higher value
Outline: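 Mutant yeast (mec2-1) grown with compound; growth inhibition relative to vehicle control reported.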

[3] = NCI Yeast Anticancer Drug Screen. Data for the sgs1 mgt1 strain (AID 161);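 further: 0% = growth of cultures given vehicle only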; settings: S. cerevisiae sgs1 mgt1 strain, at 50.0 µM, stronger effect = higher value
Outline: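 This yeast growth screen uses a strain with defined DNA-repair lesions; compound-treated growth is compared with vehicle-treated growth.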

[4] = NCI Yeast Anticancer Drug Screen. Data for the cln2 rad14 strain (AID 165);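 further: 0% = growth equal to vehicle treated cultures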; settings: S. cerevisiae cln2 rad14 strain, at 50.0 µM, stronger effect = higher value
Outline: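 Readout is yeast growth inhibition versus vehicle-treated controls, using a strain with cln2 and rad14 alterations exposed to compound.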

[5] = NCI Yeast Anticancer Drug Screen. Data for the bub3 strain (AID 167); settings: S. cerevisiae bub3 mutant strain, at 50.0 µM, stronger effect = higher value
Outline: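 Growth of a checkpoint-deficient yeast mutant is measured after compound exposure. Values represent inhibition relative to vehicle.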

[6] = NCI Yeast Anticancer Drug Screen. Data for the mlh1 rad18 strain (AID 175); settings: S. cerevisiae mlh1 rad18 strain growth inhibition; at 50.0 µM; stronger effect = higher value
Outline: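 Genetically defined yeast (DNA repair-deficient) exposed to compounds; growth inhibition determined relative to vehicle.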

Measured: growth inhibition

CCCCNC(=S)SSSSC(=S)NCCCC
inactive: [1] -8.45% | [2] -14% | [3] -6.05% | [4] -53.5% | [5] 8.7% | [6] -7.55%

CC(C)CC(=O)OC1=C(O)C(=O)C(OC(=O)CC(C)C)=C(O)C1=O
inactive: [1] -5.45% | [2] -13.7% | [3] 2.1% | [4] -62.4% | [5] 0.1% | [6] 5.65%

O=C(Nc1ccccc1-c1nn(CO)c(=S)n(CO)c1=O)C(F)(F)F
inactive: [1] 40.2% | [2] 23.9% | [3] 43.2% | [4] 12.6% | [5] -22.6% | [6] 20.2%

O=C(NC(=O)c1c(F)cccc1F)Nc1ccc(OCc2ccccc2)cc1
inactive: [1] 24.4% | [2] 0.15% | [3] 5.45% | [4] 9% | [5] -4.15% | [6] 21.4%

CCC(C(=O)O)C(=O)O.[NH-]CC1CCCC[N-]1.[Pt+2]
inactive: [1] 7.7% | [2] -3.6% | [3] 2.55% | [4] 7.95% | [5] -39.5% | [6] -34.7%

O=C(NCCCl)Nc1[nH]c(=O)ncc1Br
inactive: [1] -13.2% | [2] -12.7% | [3] -10.8% | [4] -44.4% | [5] -6.85% | [6] -12.3%

O=CC(O)C(O)C(O)C(O)COC1OC(CO)C(O)C(O)C1O (stereo not drawn)
inactive: [1] 22.6% | [2] -11.7% | [3] 21.2% | [4] 8% | [5] 23% | [6] 11.1%

CCCCCCCCSC#N
inactive: [1] 7.95% | [2] -11% | [3] -3.6% | [4] 23.9% | [5] 2% | [6] -1.4%

CCC1(C)CCC(C)(CC)c2cc(C)ccc21 (stereo not drawn)
inactive: [1] 9.9% | [2] 9.15% | [3] -6.95% | [4] -16.8% | [5] 8.4% | [6] 25.9%

O=C1CSC(c2cccc(Cl)c2)N1c1ccc(-n2c(-c3ccccc3)nc3ccccc3c2=O)cc1 (stereo not drawn)
inactive: [1] -4.3% | [2] 9.65% | [3] 8.9% | [4] -15.9% | [5] 9.2% | [6] -6.8%

Cn1c(=O)c(C(=O)NC23CC4CC(CC(C4)C2)C3)c(O)c2ccccc21
inactive: [1] -44.2% | [2] -37% | [3] -46.5% | [4] -16.3% | [5] -53% | [6] -19.9%

O=c1[nH]cc(Nc2ccccc2)c(=O)[nH]1
inactive: [1] -1.1% | [2] 2.35% | [3] 4.95% | [4] -35.2% | [5] -29.6% | [6] -9.65%

CC1(C)CC(=O)C(CC(C(=O)C(=O)Nc2cc(C(F)(F)F)ccc2Cl)C(=O)c2ccco2)C(=O)C1 (stereo not drawn)
inactive: [1] -1.55% | [2] 30.1% | [3] 18.9% | [4] -22.4% | [5] 13% | [6] 19.1%

CO/C(=N\N=C\c1ccc(OC)c(OC)c1)c1ccncc1
inactive: [1] -21.6% | [2] -37.9% | [3] -12.9% | [4] -7.75% | [5] -28.6% | [6] -40%

CCC(CCc1ccc(OC)c(OC)c1)C(=O)O (stereo not drawn)
inactive: [1] 1.8% | [2] 12.2% | [3] 14.2% | [4] -9.85% | [5] 29.4% | [6] 9.15%

O=C(O)COc1ccccc1/C=C1/SC(=S)N(c2ccccc2)C1=O
inactive: [1] -1.4% | [2] -10.8% | [3] -7.25% | [4] -41.5% | [5] 0.55% | [6] 1.1%

N#CC1=C(S)N(C2OC(CO)C(O)C(O)C2O)C(c2ccccc2)=CC1c1ccco1 (stereo not drawn)
inactive: [1] 36.1% | [2] 13% | [3] 4.85% | [4] -12.4% | [5] -3% | [6] 27.6%

FC(F)(F)c1ccc(Cl)c(N=C=S)c1
inactive: [1] -26.1% | [2] -9.15% | [3] 31.4% | [4] -108% | [5] -21.8% | [6] -4.7%

O=C(/C(=C/c1ccccc1)c1ccc(Cl)cc1)c1ccccc1
inactive: [1] 12.6% | [2] 13.9% | [3] 13.7% | [4] -15.1% | [5] 5.9% | [6] -4%

O=C1c2ccccc2-c2ccc3c4ccc5c6c(ccc(c7ccc1c2c73)c64)-c1ccccc1C5=O
inactive: [1] 25% | [2] -5.4% | [3] 11.1% | [4] -30.4% | [5] 5.75% | [6] 18.4%

Cc1ccc(SSCC(O)C(O)CSSc2ccc(C)cc2)cc1 (stereo not drawn)
inactive: [1] 11.6% | [2] -18.6% | [3] -30.6% | [4] 21.8% | [5] -5.6% | [6] 10.1%

CN(C)c1ccc(/C=C2\Cc3ccccc3C2=O)cc1Br
inactive: [1] 19.6% | [2] -8% | [3] 1.45% | [4] 0.95% | [5] -8.55% | [6] 12.4%

CCCCc1ccc(Nc2nc(=S)c3[nH]cnc3[nH]2)cc1
inactive: [1] 26.9% | [2] 19.6% | [3] 32.2% | [4] 23.9% | [5] 35% | [6] 6.5%

COc1cc2c(cc1OC)C(c1c(Cl)cccc1Cl)=NCC2
inactive: [1] 13.1% | [2] 10% | [3] 41.4% | [4] 4.25% | [5] 42.6% | [6] 12.7%

C/C=C/C(=O)OCCc1ccccc1
inactive: [1] 21.8% | [2] 3.4% | [3] 3.75% | [4] -5.5% | [5] 12.8% | [6] 27.5%

CCOc1ccccc1NC(=O)/C=C1\NC(=O)CS1
inactive: [1] -8.55% | [2] -14.4% | [3] 27.2% | [4] 11.3% | [5] -5.65% | [6] 40.4%

Nc1ncnc2c1ncn2C1CCC(COS(N)(=O)=O)C1 (stereo not drawn)
inactive: [1] 4.3% | [2] 3.65% | [3] 5% | [4] -6.7% | [5] 4.2% | [6] 15.4%

O=C(c1ccccc1)N1OCCCc2ccccc21
inactive: [1] 17.5% | [2] 7.9% | [3] 19.2% | [4] 2.7% | [5] 13.3% | [6] 20.4%

CCOC(=O)N1CCc2cc(OC)c(OC)c3c2c1cc1cc(OC)c(OC)cc13
inactive: [1] -9.2% | [2] 18.9% | [3] -4.55% | [4] -35.5% | [5] 16.1% | [6] 16.4%

CCN(CC)CCCC(C)NCCCN (stereo not drawn)
inactive: [1] -7.15% | [2] -9.05% | [3] -5.4% | [4] -5.4% | [5] -23.3% | [6] -10%

Cc1cc2nn(C3CCCCO3)nc2cc1C (stereo not drawn)
inactive: [1] 1.75% | [2] -20.4% | [3] -21.6% | [4] -25.4% | [5] 8.05% | [6] -46.8%

C=CC(O)CCCC (stereo not drawn)
inactive: [1] 8.35% | [2] -32.6% | [3] 0.6% | [4] 6.25% | [5] -17.1% | [6] 18.1%

COc1ccc(C(=O)OC2CCCN(C(=O)c3ccc(OC)cc3)C2)cc1 (stereo not drawn)
inactive: [1] 0.75% | [2] 2.5% | [3] 0.8% | [4] 0.8% | [5] 10.7% | [6] -5.55%

C[C@@]12CCC3C1C=C1C(=O)c4cc(O)ccc4C(=O)[C@]1(O2)[C@@]3(C)C=O
inactive: [1] -10.7% | [2] 2% | [4] 51.1%
active: [3] 78.8% | [5] 76.3% | [6] 89.7%

CCCCn1c(=S)[nH]c2c(=O)n(C)c(=O)n(C)c21
inactive: [1] 4.95% | [2] 4.3% | [3] 7.55% | [4] -14.4% | [5] -7.35% | [6] 4%

Cc1ccc(C(=O)Nc2ccc(S(=O)(=O)O)c3cc(S(=O)(=O)O)cc(S(=O)(=O)O)c23)cc1N
inactive: [1] -28.1% | [2] -7.05% | [3] -54.5% | [4] 1.7% | [5] -13.2% | [6] -28.2%

CC1CCc2cc(Br)ccc2N1N (stereo not drawn)
inactive: [1] 33.1% | [2] 0.85% | [3] -5.35% | [4] 9.8% | [5] -4.8% | [6] 27.8%

COc1cc(NC(C)=O)c2nccnc2c1
inactive: [1] -16.4% | [2] -21.6% | [3] 0.1% | [4] -20.6% | [5] -0.95% | [6] -14.2%
